# Assay results reported in PubChem BioAssay (Tox21).
# “And” between values parts separate entries of the source, which are not always exact repeats. Identical values can stand only once. Inconclusive results are not listed. Where a call stands in place of a potency, no number is given. The source made the active and inactive calls. Unless noted, the call rests on the fitted dose curve; in most records, active means well fitted curve in the direction sought with a large enough effect in the repeat runs; inconclusive means weak or mixed curves; inactive means no such curve, though single readings can be large; an effect the other way counts as inactive or inconclusive.
# Columns and labels:
# [1] = qHTS assay to identify small molecule antagonists of the glucocorticoid receptor (GR) signaling pathway - cell viability counter screen (AID 720693); further: nearly all actives have a fitted effect of over 55% in size
# [2] = qHTS assay for identifying genotoxic compounds that show differential cytotoxicity against isogenic chicken DT40 cell lines with known DNA damage response pathways - wild type cell line (AID 743012); further: nearly all actives have a fitted effect of over 60% in size; further: potency means the concentration at half of the fitted maximal effect
# Procedure, shortened: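 Luminescent ATP viability signal (CellTiter-Glo, 30 min RT) recorded after wild type DT40 cells were incubated with compounds for 40 h at 37 C/5% CO2.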
# [3] = qHTS assay for identifying genotoxic compounds that show differential cytotoxicity against isogenic chicken DT40 cell lines with known DNA damage response pathways - Rev3 mutant cell line (AID 743014); further: nearly all actives have a fitted effect of over 55% in size; further: potency means the concentration at half of the fitted maximal effect
# [4] = qHTS assay for identifying genotoxic compounds that show differential cytotoxicity against isogenic chicken DT40 cell lines with known DNA damage response pathways - Rad54/Ku70 mutant cell line (AID 743015); further: nearly all actives have a fitted effect of over 60% in size; further: potency means the concentration at half of the fitted maximal effect
# [5] = qHTS assay to identify small molecule antagonists of the androgen receptor (AR) signaling pathway - cell viability counter screen (AID 743033; further: nearly all actives have a fitted effect of over 45% in size)
# [6] = qHTS assay to identify small molecule antagonists of the androgen receptor (AR) signaling pathway using the MDA cell line - cell viability counter screen (AID 743041; further: nearly all actives have a fitted effect of over 45% in size; further: potency means the concentration at half of the fitted maximal effect)
# Procedure, shortened: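 Cytotoxicity counter screen: MDA-kb2 AR-luc cells, compound + R1881, 16 h, 37C, 0% CO2; CellTiter-Fluor added at 15.5 h, fluorescence read after 30 min.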
# [7] = qHTS assay to identify small molecule antagonists of the thyroid receptor (TR) signaling pathway - cell viability counter screen (AID 743064); further: nearly all actives have a fitted effect of over 50% in size; further: potency means the concentration at half of the fitted maximal effect
# Procedure, shortened: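 GH3.TRE-Luc rat pituitary cells dosed after 4 hr plating, co-stimulated with T3 at 1 nM final, incubated 23.5 h at 37 C. Viability measured in the same wells by CellTiter-Fluor fluorescence after 30 min further at 37 C.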
# [8] = qHTS assay to identify small molecule antagonists of the thyroid receptor (TR) signaling pathway (AID 743065); further: nearly all actives have a fitted effect of over 55% in size; further: potency means the concentration at half of the fitted maximal effect
# Procedure, shortened: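 GH3.TRE-Luc rat pituitary cells (two TREs driving luciferase) were dosed with compound, then stimulated with 1 nM T3 (final) for 23.5 h at 37 C. ONE-Glo luminescence was the read-out, with CellTiter-Fluor fluorescence as the cytotoxicity counter-screen.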
# [9] = target: Androgen receptor (Homo sapiens) (UniProt P10275); assay: qHTS assay to identify small molecule antagonists of the androgen receptor (AR) signaling pathway (AID 743035; active means well fitted inhibition curve with a large enough effect in the signal ratio in the repeat runs, not every such curve was filed as active; the % refers to the signal ratio)
# Androgen receptor (Homo sapiens), sequence (P10275 whole entry, looked up): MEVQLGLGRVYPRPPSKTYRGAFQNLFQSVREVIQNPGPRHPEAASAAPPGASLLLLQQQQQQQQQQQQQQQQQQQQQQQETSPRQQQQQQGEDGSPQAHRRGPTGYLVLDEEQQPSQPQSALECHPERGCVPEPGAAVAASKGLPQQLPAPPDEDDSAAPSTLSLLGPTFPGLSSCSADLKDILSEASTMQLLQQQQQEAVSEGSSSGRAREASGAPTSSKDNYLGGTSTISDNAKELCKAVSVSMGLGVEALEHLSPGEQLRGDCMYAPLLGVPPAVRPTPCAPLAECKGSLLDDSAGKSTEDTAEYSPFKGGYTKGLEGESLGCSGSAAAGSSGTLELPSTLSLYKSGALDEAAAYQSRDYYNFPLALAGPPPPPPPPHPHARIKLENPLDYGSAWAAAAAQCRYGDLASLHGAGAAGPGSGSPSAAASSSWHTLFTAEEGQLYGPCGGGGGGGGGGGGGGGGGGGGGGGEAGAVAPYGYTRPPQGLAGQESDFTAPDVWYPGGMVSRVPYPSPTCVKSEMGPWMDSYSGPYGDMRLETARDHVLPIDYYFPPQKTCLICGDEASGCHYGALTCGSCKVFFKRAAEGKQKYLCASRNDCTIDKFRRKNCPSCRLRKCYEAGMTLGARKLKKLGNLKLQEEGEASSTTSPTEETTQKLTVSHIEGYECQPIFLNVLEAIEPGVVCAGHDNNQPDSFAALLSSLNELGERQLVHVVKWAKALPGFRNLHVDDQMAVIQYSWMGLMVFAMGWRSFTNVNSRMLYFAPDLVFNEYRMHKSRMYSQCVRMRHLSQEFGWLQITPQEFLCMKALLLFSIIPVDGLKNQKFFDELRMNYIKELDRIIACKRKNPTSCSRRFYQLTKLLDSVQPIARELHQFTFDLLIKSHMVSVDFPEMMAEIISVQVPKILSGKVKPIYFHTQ
# Procedure, shortened: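 Quantitative HTS of the Tox21 10K library used HEK293 AR-UAS-bla cells stimulated with R1881 alongside compound for 16 h at 37C, followed by beta-lactamase FRET detection (LiveBLAzer B/G, 2 h, RT).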
# [10] = target: Androgen receptor (Homo sapiens) (UniProt P10275); assay: qHTS assay to identify small molecule agonists of the androgen receptor (AR) signaling pathway using the MDA cell line (AID 743040; further: nearly all actives have a fitted effect of over 20% in size)
# Procedure, shortened: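 Luciferase read-out, ONE-Glo, 30 min RT. Cells: MDA-kb2 AR-luc, MMTV promoter with AR and GR response elements. Compound exposure 16 h, 37C, 0% CO2, after 5 h pre-incubation. qHTS agonist mode.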
Compound,Potency [1],Potency [2],Potency [3],Potency [4],Potency [5],Potency [6],Potency [7],Potency [8],Potency [9],outcome [10]
C1CCN(CN2CCCCC2)CC1,inactive,inactive,inactive,inactive,inactive,inactive,inactive,inactive,,
C=Cc1ccc(C=C)cc1,inactive,inactive,inactive,inactive,inactive,inactive,inactive,inactive,,
N#CCCCC(C#N)CCC#N (stereo not given),inactive,inactive,inactive,inactive,inactive,,inactive,inactive,,
CCn1nc(Cc2ccccc2)cc1C1CCN(C[C@H]2C[C@H](N(C)[C@@H](C(=O)O)C(C)C)C[C@@H]2c2cccc(F)c2)CC1,inactive,61.1 µM (active),61.1 µM (active),24.3 µM (active),inactive,inactive,27.3 µM (active),61.1 µM (active),,
O=C(O)c1cccnc1Nc1cccc(C(F)(F)F)c1,inactive,inactive,inactive,inactive,inactive,,inactive,,,
C=CC(=O)OCCCCCCCCCC,inactive,inactive,inactive,inactive,inactive,inactive,inactive,inactive,,
CCCCCCCCCCCC(=O)OCC,inactive,inactive,inactive,inactive,inactive,inactive,inactive,inactive,,
CC1(C)C(=O)NC(=O)N1CO,inactive,inactive,inactive,inactive,inactive,inactive,inactive,inactive,,
CCC(C)CCCC(C)(C)O (stereo not given),inactive,inactive,inactive,inactive,inactive,inactive,,inactive,,
Cc1cc(C)n(CO)n1,inactive,inactive,inactive,inactive,inactive,inactive,inactive,inactive,,
CCCCCC1CCC(=O)O1 (stereo not given),inactive,inactive,inactive,inactive,inactive,inactive,inactive,inactive,,
C=C[Si](OCC)(OCC)OCC,inactive,inactive,inactive,inactive,inactive,inactive,inactive,inactive,,
Cc1cc(C)c(C)c(O)c1,inactive,inactive,inactive,inactive,inactive,inactive,inactive,inactive,,
O=C1C=CCCC1,inactive,inactive,inactive,inactive,inactive,inactive,inactive,inactive,,
CC(O)C(C)O (stereo not given),inactive,inactive,inactive,inactive,inactive,inactive,,inactive,,
C1=COCCC1,inactive,inactive,inactive,inactive,inactive,inactive,,inactive,,
CC(COc1ccccc1)NC(C)C(O)c1ccc(O)cc1 (stereo not given),inactive,inactive,inactive,inactive,inactive,inactive,inactive,inactive,,
CC(C)(C)N,inactive,inactive,inactive,inactive,inactive,inactive,inactive,inactive,,
Cc1nc2sccn2c(=O)c1CCN1CCC(=C(c2ccc(F)cc2)c2ccc(F)cc2)CC1,inactive,7.5 µM (active),13.3 µM (active),13.3 µM (active),inactive,,29.8 µM (active),26.6 µM (active),,
Cc1ccccc1CCO,inactive,inactive,inactive,inactive,inactive,inactive,inactive,inactive,,
Nc1nc(Cl)nc2c1ncn2[C@H]1C[C@H](O)[C@@H](CO)O1,inactive,13.3 nM (active) and 1.9 nM (active),16.8 nM (active) and 1.7 nM (active),21.1 nM (active) and 2.7 nM (active),inactive,inactive,422 nM (active) and 136 nM (active),298 nM (active) and 48.2 nM (active),,
O=C1OC(=O)C2CC=CCC12 (stereo not given),inactive,inactive,inactive,inactive,inactive,inactive,inactive,inactive,,
CCCCC(CC)COCCC#N (stereo not given),inactive,inactive,inactive,,inactive,,inactive,inactive,,
CCCCCCCCOCCCN,inactive,4.33 µM (active),6.86 µM (active),,inactive,inactive,13.7 µM (active),21.7 µM (active),inactive,inactive
Nc1ccc(F)cc1F,inactive,inactive,inactive,,inactive,inactive,inactive,,inactive,inactive
CC(C)(Cc1c[nH]c2ccccc12)NCC(O)COc1ccccc1C#N (stereo not given),inactive,9.44 µM (active),13.3 µM (active),,inactive,,21.1 µM (active),23.7 µM (active),,
CC1=CC(=C(c2ccc(N)cc2)c2ccc(N)cc2)C=CC1=N,inactive,5.31 µM (active),5.96 µM (active) and 3.1 µM (active),5.96 µM (active),,7.5 µM (active),13.3 µM (active),10.6 µM (active),,
NC(=O)c1cc[n+](CC2=C(C(=O)[O-])N3C(=O)[C@@H](NC(=O)Cc4cccs4)[C@H]3SC2)cc1,inactive,inactive,inactive,inactive,,inactive,,,,
